VACV mCherry inh – inhibitors of vaccinia virus infection (mCherry reporter signal). 310,000 compounds, 0.63% hits. AID 720579. Potency, µM (series often up to 36.5 µM), without a hit: at the top dose activity change, negative = inhibition, most hits filed as inhibitors. Vaccinia virus mCherry reporter infection, fluorescence; calls by dose curve; tested in A549 cells; further: potency means the concentration at half of the fitted maximal effect; nearly all actives have a fitted effect of over 35% in size
Lassa entry inh – blocks Lassa virus binding to or entry into cells; Lassa virus pseudotype entry inhibition, cell reporter; Potency, µM (top dose mostly 37.9 µM), without a hit: top-dose activity change, negative = inhibition, usual class: inhibitors; 300,000 compounds, 1.2% hits; calls by dose curve; tested in HEK293 cells; further: potency means the concentration at half of the fitted maximal effect; nearly all actives have a fitted effect of over 50% in size
HCV inhibitor – inhibitors of hepatitis C virus infection. Huh7.5.1 HCVcc-Cre infection, luciferase reporter, 44 h. Potency, µM (series often up to 41.8 µM), without a hit: at the highest dose activity change, negative = inhibition, actives largely listed as inhibitors. 340,000 compounds, 3.4% hits; active means well fitted inhibition curve with a large enough effect; inconclusive means small, poorly fitted or top-dose-only effect, or another doubt; inactive means no such curve, though single readings can be large or run the other way; further: potency means the concentration at half of the fitted maximal effect
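Whole-lifecycle infectious HCVcc-Cre system; cells 1,000/well, compound then virus (~0.5 moi) added 4 h after plating, 44 h culture. Luciferase read 15 sec following 15 min substrate incubation, room temp.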
MARV entry inh – Marburg virus entry inhibition; Marburg virus pseudotyped entry inhibition, cell reporter; Potency, µM (top dose mostly 37.8 µM), for the others: at the top dose activity change, negative = inhibition, usual class: inhibitors; 300,000 compounds, 1.8% hits; calls by dose curve; tested in HEK293 cells; further: potency means the concentration at half of the fitted maximal effect
HCMV inh – inhibitors of human cytomegalovirus. HFF cells, HCMV-luciferase reporter, 72 h; stronger effect = lower value. activity change, negative = inhibition, % at 57.5 µM. 410,000 compounds, 4.5% hits. AID 1259415; in the data active means activity change below about -60%; inconclusive means no clear call, values can overlap the other calls; inactive means above about -39%
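Screen run at 2 compound doses on HFFs infected with reporter HCMV, MOI 1 PFU/cell. Luciferase activity from cell lysates at 72 h post infection gave inhibition relative to buffer-only and Salinomycin wells.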
Vaccinia Venus – inhibitors of vaccinia virus (Venus reporter); 330,000 compounds, 0.46% hits; AID 720580; Vaccinia virus Venus reporter expression, fluorescence; Potency, µM (titrated, usually from 36.5 µM), inactives show top-dose activity change, negative = inhibition, usual class: inhibitors; calls by dose curve; tested in A549 cells; further: potency means the concentration at half of the fitted maximal effect; nearly all actives have a fitted effect of over 30% in size
* = called active by the depositor; i = inactive; ? = inconclusive; / = no result given; ! = not confirmed by another sample; [ ] = remark or other dose. A selection: hits, their analogues and other compounds. The true share with any hit is near 7.8%. On the % scale 0 is the no-effect control and ±100 the full control effect.

SMILES | VACV mCherry inh | Lassa entry inh | HCV inhibitor | MARV entry inh | HCMV inh | Vaccinia Venus
O=C(COc1ccccc1)Nc1ccc(-c2nnc(-c3ccco3)o2)cc1 | / | 1% | -4% | 5% | 135 | 9%
COc1ccc(C(=O)Nc2cccnc2Cl)cc1OC | / | / | 4% | / | -87* | /
COC(=O)c1c(N)sc(C(=O)NCCc2ccccc2)c1C | i | ? | ? | 5µM* | ? | -16%
Cc1cc(C)c(NC(=O)CSc2nccn2Cc2ccco2)c(C)c1 | i | 11%[46.1 µM] | / | / | 23 | -11%
CN(C)c1ccc(CNC(=O)Cn2c(-c3cccs3)cc3cc(Cl)ccc32)cc1 | -21% | 8%[46.1 µM] | / | / | -71* | -19%
COc1cc(SC)ccc1C(=O)Nc1ccc(S(=O)(=O)Nc2nccc(C)n2)cc1 | -2% | ? | / | / | 14 | -1%
COc1ccc(C(=O)Nc2nc(C)c(C)s2)cc1OC | / | 5% | -13% | ? | 12 | -3%
CC(C)[C@@H]1CC[C@@H](C)C[C@@H]1P(=O)(c1ccccc1)c1ccccc1 | / | 8% | / | -30% | / | /
Fc1ccccc1N1CCN(c2nccn3nc(-c4ccc(Br)cc4)cc23)CC1 | -4% | 4%[46.1 µM] | / | -3%[46.1 µM] | 27 | 13%
Cc1ccc(NC(=O)CN2C(=O)c3ccccc3C2=O)c(C)c1 | ? | 12%[46.1 µM] | 3% | -13%[46.1 µM] | 14 | -4%
CN(c1ccc(C(=O)Nc2ccc(Cl)cn2)cc1)S(=O)(=O)c1ccccc1 | / | / | 11µM* | / | -66* | /
COc1ccc(C2CC(=O)c3cc(-c4nc(-c5ccc(Cl)cc5)cs4)c(=O)[nH]c3C2)cc1OC (stereo not drawn) | -8% | -3%[46.1 µM] | / | 17%[46.1 µM] | -11 | -1%
CCC(=NCc1ccc2c(c1)OCO2)c1c(O)n(C2CCCCC2)c(=O)[nH]c1=O | / | 13µM* | ? | ? | ? | /
COc1cc(/C=N/NC(N)=S)ccc1OC(=O)c1ccc(C)cc1 | / | 1% | 8% | -2% | 38 | /
COc1ccccc1OCC(O)Cn1c(=N)n(Cc2ccccc2)c2ccccc21 (stereo not drawn) | / | ? | ? | ? | -25 | /
CCc1ccc(C(=O)Nc2cccc(-c3nc4cc(C(C)C)ccc4o3)c2)cc1 | -3% | 1%[46.1 µM] | / | 22%[46.1 µM] | 14 | 1%
COc1cccc(CNC(=O)Cn2cccc2C(=O)c2ccccc2)c1 | -17% | 12%[46.1 µM] | / | 6%[46.1 µM] | -96* | -8%
CCOC(=O)[C@]12Cc3ccccc3[C@H]1N(CCC(=O)OC)C(=O)c1cc(OC)ccc12 | -7% | / | / | / | -99* | -12%
Clc1ccc(/C=C/c2nc3ccccc3[nH]2)c(Cl)c1 | / | 10µM* | ? | ? | -5 | /
COc1ccc2c(c1)CCc1c(C(=O)Nc3c(C)nn(Cc4ccccc4)c3C)noc1-2 | ? | 6%[46.1 µM] | 8.9µM* | 12%[46.1 µM] | -67*! | ?
COc1cc(=O)n2c(c1C(=O)N(C)Cc1nonc1C)CCN(C(=O)c1cc(C)cc(C)c1)CC2 | -8% | / | / | / | / | -16%
CC1(C)OC(=O)C2(Cc3cc([N+](=O)[O-])ccc3N3CCCCC32)C(=O)O1 (stereo not drawn) | 16% | / | / | / | / | -8%
FC(F)(F)c1cccc(CN2CCC(c3cc(-c4cccs4)n[nH]3)CC2)c1 | ? | ? | ? | ? | -79* | ?
CN1CC(c2ccc(Cl)c(Cl)c2)[C@@]2(COc3ccccc3C2=O)[C@@]12C(=O)Nc1ccccc12 (stereo partly drawn) | / | ? | 11µM* | ? | -9 | /
Cc1ccc2oc(C(=O)Nc3sc4c(c3C(=O)NCc3ccccc3)CCCC4)cc(=O)c2c1 | -6% | 19%[46.1 µM] | / | 10%[46.1 µM] | 12 | -5%
SMILES | VACV mCherry inh | Lassa entry inh | HCV inhibitor | MARV entry inh | HCMV inh | Vaccinia Venus
CCC1CCCCN1CCCNC(=O)CSc1nc2nc(C)c(Cc3ccc(C)cc3)c(C)n2n1 (stereo not drawn) | -25% | ? | ? | 11µM* | -33 | -13%
COc1ccc(C)cc1NC(=O)Cn1cc(S(=O)(=O)Cc2ccccc2Cl)c2ccccc21 | -25% | -18%[46.1 µM] | / | / | 0 | -24%
CCc1ccc(S(=O)(=O)c2nnn3c2nc(NCCNC(C)=O)c2cc(Cl)ccc23)cc1 | -17% | / | / | -25%[46.1 µM] | 6 | -13%
c1ccc(-c2ccccc2OCCCN2CCCCC2)cc1 | ? | 16µM* | -15% | ? | -38 | -15%
COc1ccc(OC)c2sc(N3CCCCC3)nc12 | / | -18% | 13µM* | -16% | 8 | /
CCOC(CCNC(=O)c1cc2c(=O)[nH]c3ccccc3c2s1)OCC | / | / | -6% | / | 6 | /
Nc1nc(-c2ccc(Br)cc2)cs1 | -26% | ? | -26% | 7% | 4 | -19%
Cc1c(Cl)cccc1NC(=S)N1CCCN(Cc2ccc(F)cc2)C1 | -19% | 21%[46.1 µM] | -20% | 4µM* | 0 | -13%
NC(=O)[C@@H]1CC2(CC(c3cccc(NC(=O)CC(c4ccccc4)c4ccccc4)c3)=NO2)CN1C(=O)c1ccc(Cl)cc1 (stereo partly drawn) | ? | / | ? | / | -72* | ?
CC1CCN(C(=O)CSc2nc(-c3ccc(F)cc3)cc(C(F)(F)F)n2)CC1 | -10% | 13%[46.1 µM] | / | 16%[46.1 µM] | -6 | 2%
O=C(NCCOC(=O)c1cccs1)c1cccnc1 | / | 13% | 19% | 1% | -4 | 1%
CCOc1ccc2nc(NC(=O)C3CCCN(S(=O)(=O)c4c(C)noc4C)C3)sc2c1 (stereo not drawn) | ? | / | 11µM* | / | -21 | ?
COc1ccccc1Nc1nc(N)nc(CCl)n1 | -6%[7.34 µM] | ? | 4.5µM* | -5%[46.1 µM] | ? | -2%[7.34 µM]
Cc1nn(-c2ccccc2)c(C)c1CC(=O)NCC1Cc2cc(F)cc(-c3cccnc3)c2O1 (stereo not drawn) | -1% | / | / | / | / | 0%
CN(C)c1cccc(C(=O)NCC2Cc3cccc(-c4cncnc4)c3O2)c1 (stereo not drawn) | -13% | / | / | / | / | -4%
N#CC(c1ccc(Cl)cc1)c1ccc2c(C(F)(F)F)cc(C(F)(F)F)nc2n1 (stereo not drawn) | / | 2.8µM* | ? | 3.2µM* | -106* | 14µM*
COc1cc(OC)cc(-c2oc(=O)c3cc(OC)c(OC)cc3c2C#CCCO)c1 | i | / | ? | / | 5 | -14%
COc1ccc2nc(C(F)(F)Cl)c(C#N)c(N)c2c1 | / | / | 5% | / | -88* | /
CCOC(=O)CCN1C(=O)[C@H]2[C@H]3[C@H](O)[C@H](O)C/C(=N\OCC(C)C)[C@@H]3CC[C@H]2C1=O | / | / | / | -11%[14.2 µM] | / | /
COC(=O)CNc1nc(-c2cccnc2)nc2ccccc12 | -17% | 19% | ? | 0% | -3 | -17%
CNc1nc2c(c(=O)n(C)c(=O)n2C)n1Cc1ccccc1 | / | -16% | ? | ? | -65* | /
COc1ccc(N(CC(=O)NCCSc2ccccn2)S(=O)(=O)c2ccc(C)cc2)cc1OC | -12% | -11%[46.1 µM] | -15% | -22%[46.1 µM] | -60* | -11%
COc1ccc(C(=O)NC(c2ccc(OC)c(OC)c2)c2cc(Cl)c3cccnc3c2O)cc1 (stereo not drawn) | 4.5µM* | / | / | / | / | ?
O=C(Nc1cccc(NC(=O)c2nccc3ccccc23)c1)c1ccco1 | -16% | 4% | -22% | -29% | -97* | -22%
CNc1cccc2c1C(=O)c1ccccc1C2=O | 7% | ? | 13µM* | 0% | -39 | 42%
